MsrA act – activates bovine MsrA enzyme; 0.3% of 360,000 active; purified bovine MsrA, absorbance read-out; activation, % at 10.6 µM; in the data active = activation above about 7.5%;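 note: 0% = vehicle and 100% = reference activator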
PKA-R2B activ – activators of human PKA-R2B complex; P22694+P31323; PKA-R2B holoenzyme dissociation, Cy5-IP20 fluorescence polarization; R2B truncated from residue 108, S112A mutant; 0% DMSO only, 100% 113 µM cGMP; activation, % at 11.4 µM; 0.079% of 340,000 active;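 active = activation above a cutoff set at the mean over all compounds plus 3 SD, cut at about 18% in these data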;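 note: higher means more holoenzyme dissociation and a rise in polarization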
Target sequence (P31323 whole entry, looked up, other chains not shown, the tested form may be a part): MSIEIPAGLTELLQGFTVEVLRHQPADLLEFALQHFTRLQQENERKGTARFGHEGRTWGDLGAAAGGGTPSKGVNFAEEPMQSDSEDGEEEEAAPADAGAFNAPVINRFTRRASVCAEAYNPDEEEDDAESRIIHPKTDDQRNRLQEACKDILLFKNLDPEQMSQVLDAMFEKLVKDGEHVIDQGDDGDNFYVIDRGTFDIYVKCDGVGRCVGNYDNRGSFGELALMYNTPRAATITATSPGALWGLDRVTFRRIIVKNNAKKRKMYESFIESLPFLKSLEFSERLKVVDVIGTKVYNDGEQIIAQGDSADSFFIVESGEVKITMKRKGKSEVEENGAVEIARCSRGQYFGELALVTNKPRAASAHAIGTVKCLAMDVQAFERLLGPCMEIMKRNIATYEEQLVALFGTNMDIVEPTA
MsrA inh – inhibits bovine methionine sulfoxide reductase A. 0.75% of 360,000 active. purified bovine MsrA, absorbance read-out. inhibition, % at 15.5 µM; in the data active = inhibition above about 4.5%;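 note: 0% = vehicle wells with enzyme and 100% = reference inhibitor wells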
PKA-R1A act – activates the PKA-R1A holoenzyme complex; PKA-R1A dissociation, Cy5-IP20 fluorescence polarization; scaled: DMSO 0%, 113 µM cGMP 100%; activation, % at 11.4 µM; P00514+P68181; 0.083% of 340,000 active; AID 504707;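 active = percent activation above the mean of all tested compounds plus 3 SD, cut at about 19% in these data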;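 note: higher means more PKAc released from R1A so a rise in polarization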
Mot1-301 SUMO – SUMOylation pathway inhibition by Mot1-301 growth rescue | AID 2716 | S. cerevisiae Mot1-301 growth rescue, ATP luminescence, 38.5C; percent above DMSO median, 100 means doubled | 1% of 320,000 active | growth rescue, % at 18.8 µM;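 active = every valid replicate shows activation above 250% relative to neutral control wells; inactive = the rest, any valid replicate at or below 250%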;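 note: OY570 slx delta 5 strain wells were the positive control but not used for scaling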
An asterisk follows results filed as active; · = no result given; + = active, no number; ! = not confirmed by another sample. Rows were chosen to be rich in hits. Some 2% of all compounds tested hit in one or more screens of this group.

SMILES	MsrA act	PKA-R2B activ	MsrA inh	PKA-R1A act	Mot1-301 SUMO
CC(C)c1cc(N=NC(N)=O)cc(C(C)C)c1O	-5.6	9.8	4.6*	6.5	57.8
CC(C(Sc1ccccc1N)c1ccccc1)[N+](=O)[O-] (stereo unspecified)	1.7	-4.5	-0.1	-8.5	746.6*
CCOC(=O)N(C)C[C@@H]1OCc2cn(nn2)CCCC(=O)N([C@H](C)CO)C[C@H]1C	·	·	-0.3	·	·
CCn1cnc2c([N+](=O)[O-])c(NS(=O)(=O)c3ccc(C)cc3)ccc21	11.7*	-1.6	0.5	-6.6	12.0
CC1COc2c(N3CCN(C)CC3)c(F)cc3c(=O)c(C(=O)O)cn1c23 (stereo unspecified)	8.8*	-6.1	1.9	16.0	-17.2
O=C/C=C/c1coc2ccc3ccccc3c2c1=O	·	·	-1.4	·	12.3
CN1CCN(C(=O)c2ccc(CS(=O)(=O)c3c(Cl)cccc3Cl)o2)CC1	-2.6	-0.4	-0.7	3.0	-13.9
Cc1ccc(/C=N/NC(=O)c2ccc(OC3CCCC3)cc2)o1	-5.0	-1.5	4.6*	-1.2	·
CSc1nc2c(=O)[nH]cnc2s1	·	·	-0.2	·	·
CC(CCC(C)C(C)(C)C)[C@@H]1CC[C@H]2C3C[C@H](OS(O)(=S)=S)[C@H]4C[C@H](OS(O)(=S)=S)[C@@H](OS(O)(=S)=S)C[C@]4(C)[C@H]3CC[C@]12C (stereo partly specified) (tested in a mixture with another compound)	-5.3	13.1	·	-1.0	+
CCN(CC)c1ccc(C=C2C(=O)OC3(CCCCC3)OC2=O)cc1	-3.8	-8.1	4.1	-10.5	·
C[C@H](O)[C@@H]1C(=O)N2CCc3c([nH]c4cccc(-c5ccccc5)c34)[C@@H]2C[C@@H]1N(C)C(=O)NC1CCCCC1	·	·	2.2	·	·
CCOc1cc(/C=N/NC(=O)C(OC)c2ccccc2)ccc1O (stereo unspecified)	-9.0	2.5	3.8	-3.8	29.5
Cc1ccc2nc(-c3cccc(Br)c3)c(Cc3ccsc3)n2c1	·	·	-0.1	·	·
CCOc1ccc(-c2noc(-c3ccncc3)n2)cc1OCC	-1.6	2.1	0.6	-12.5	12.2
O=C(COC(=O)/C=C/c1ccc(S(=O)(=O)N2CCOCC2)cc1)NCc1ccc(F)cc1	-5.4	10.4	1.6	0.5	306.8*
CN1CCCc2cc(C=O)ccc21	-10.4	-4.3	1.4	-2.9	-8.3
CCOC(=O)c1c(-c2ccc(F)cc2)csc1NC(=O)c1c(-c2ccccc2)noc1C	-3.1	-0.2	-0.4	-2.5	719.4*
CC(C(O)c1ccc(O)cc1)N1CCC(Cc2ccccc2)CC1 (stereo unspecified)	-2.9	4.5	-1.1	-19.9	332.5*!
Cc1ccc2nc3n(c(=O)c2c1)-c1ccccc1C(=O)NC3CC(C)C (stereo unspecified)	·	·	0.1	·	·
Nc1nc2ccc(C(=O)Nc3ccccc3)cc2s1	-11.8	5.6	0.3	1.8	281.8*
CN(C)c1ccc(C2CC(c3cccc(NS(C)(=O)=O)c3)=NN2C(=O)c2ccccc2)cc1 (stereo unspecified)	-3.6	-0.5	0.1	-5.8	-4.2
CS(=O)(=O)c1ccc2nc(NC(=O)c3cccs3)sc2c1	-6.4	-4.3	6.8*	-1.9	-39.6
CCN(Cc1ccccc1)C(c1ccncc1)c1nnnn1C(C)(C)C (stereo unspecified)	-2.5	0.1	0.8	10.0	122.7
O=C(CN1C(=O)NC2(CCc3ccccc32)C1=O)c1ccc(Br)cc1 (stereo unspecified)	-13.4	3.7	-0.9	-1.1	278.1*
SMILES	MsrA act	PKA-R2B activ	MsrA inh	PKA-R1A act	Mot1-301 SUMO
Cc1ccccc1-c1ccc2c(c1)[C@@H]1C[C@H]3[C@@H](CN1CC2)[C@H](C)OC(c1ccccc1)N3C (stereo partly specified)	·	·	-0.6	·	·
CCCOc1ccc(N2C(=O)CC(N3CCC(c4nncn4CC)CC3)C2=O)cc1 (stereo unspecified)	-2.9	-4.3	-1.1	-4.4	307.3*
C[C@H](CCC(=O)O)[C@H]1CC[C@H]2[C@@H]3CC[C@@H]4C[C@H](O)CC[C@]4(C)[C@H]3C[C@H](O)[C@]12C	0.6	-7.4	-0.2	8.6	422.2*
CCOC(=O)N1CCN(C(=O)c2ccc3nc4ccc(Cl)cc4c(=O)n3c2)CC1	-1.6	1.3	0.8	-7.2	-8.4
O=C(CO/N=C/c1cccc([N+](=O)[O-])c1)Nc1ccc2ccccc2c1	-2.0	-3.1	0.1	-8.3	338.0*
C[C@H]1CNCCN1c1ccc(N2CCS(=O)(=O)CC2)c(C#N)c1	·	·	-0.6	·	·
Cc1cccc(NC(=O)CSc2nc3nc(C)cc(C)n3n2)c1	-0.5	-2.3	0.0	-6.2	-12.5
O=C(c1ccccn1)N1N=C2/C(=C/c3ccccc3)CCCC2C1c1ccccc1 (stereo unspecified)	-3.9	-5.7	-0.1	-7.6	400.0*
COc1ccc2nc(-c3ccc(CN4CCC(c5nc6ccccc6[nH]5)CC4)cc3)c(-c3ccccc3)nc2c1	·	·	-1.2	·	·
Oc1ccc(-c2ccccc2)cc1CN1CCCCCC1	-1.6	1.5	2.2	-4.9	341.4*
C[C@H](O)[C@@H]1CN2CCc3ccc(-c4ccc5c(c4)OCO5)cc3[C@@H]2C[C@@H]1N(C)C(=O)NC1CCCCC1	·	·	0.6	·	·
O=C1c2ccccc2C(c2nnnn2-c2ccc3c(c2)OCCO3)N1CCCN1CCOCC1 (stereo unspecified)	-6.5	·	0.1	·	·
CCCN(CCC)C(=O)Cn1c(=O)n(CCCCC(=O)NCc2ccco2)c(=O)c2ccccc21	-2.6	3.2	-0.8	-0.2	294.4*
CCOC(=O)N1CCN(C(=O)CCc2nc3sc4c(c3c(=O)[nH]2)CCCC4)CC1	-8.1	3.3	-0.7	-0.2	-7.7
Cc1ccc2nc(/C(C#N)=C\c3ccc([N+](=O)[O-])o3)[nH]c2c1	4.2	2.0	0.1	-4.2	72.0
O=C(NC1CCCCC1)C(c1ccco1)N(C(=O)c1csnn1)c1ccccc1 (stereo unspecified)	-1.7	-6.4	-0.3	2.5	1.6
CS(=O)(=O)c1ccc2nc(NC(=O)CN3CCC(Cc4ccccc4)CC3)sc2c1	1.6	8.0	0.1	7.7	293.8*
O=C(N[C@H](C(=O)N1CCC[C@H]1C(=O)NCc1ccccc1)C1CCCCC1)c1ccc(Cl)cc1Cl	·	·	-0.1	·	·
CCOc1ccccc1N1CN(CC)CNC1=S	-2.4	1.4	0.3	4.6	355.1*
O=C(Cn1nnc(-c2ccccc2)n1)N/N=C/c1cc([N+](=O)[O-])ccc1O	-1.1	10.2	-0.5	5.6	4.3
Cc1ccc(S(=O)(=O)NC(CC(=O)n2nc(C)cc2C)c2ccccc2)cc1 (stereo unspecified)	-5.4	-3.9	-0.4	11.2	-5.4
COc1ccc(C=C2OC(=O)C(C(C)=O)=C2O)cc1	-10.7	-5.5	9.1*	-4.2	·
CCc1cc2c(=O)c(Oc3ccccc3F)c(C)oc2c(CN(C)C)c1O	-2.4	-9.3	6.7*	-7.1	31.3
COc1ccccc1NC(=O)OC[C@@H]1CSCCS(=O)(=O)N1	·	·	-0.8	·	·
O=C(NCc1ccco1)c1ccc(N2CCCCC2)c([N+](=O)[O-])c1	-5.7	7.1	-1.4	12.1	812.1*
CC1CC(C)CN(CC(C)(C)NS(=O)(=O)c2ccc(Cl)cc2)C1 (stereo unspecified)	-1.9	-9.3	-1.3	-5.7	276.0*
CC1Cc2ccccc2N1C(=O)CN1C(=O)COc2ccccc21 (stereo unspecified)	-3.5	5.1	0.6	-2.1	9.4
COc1cc(/C=N/Nc2nncn2/N=C/c2ccc(O)c(OC)c2)ccc1O	5.3	-7.5	4.6*	2.1	-8.2

Compound activity from PubChem BioAssay.
